Test results published in PubChem BioAssay (NCATS).
Records with an inconclusive call do not appear. Entries that show only a call come without a potency. Active and inactive are the calls of the source. Calls come from the whole dose curve; as a rule, active = well fitted curve in the direction sought with a large enough effect; inconclusive = small, poorly fitted or top-dose-only effect, or another doubt; inactive = no such curve, though single readings can be large; an effect the other way counts as inactive or inconclusive.

Tested on: not listed separately
Assay: qHTS to identify inhibitors of the type 1 interferon - major histocompatibility complex class I in skeletal muscle: primary screen against the NCATS Pharmaceutical Collection (AID 1347407);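 note: luminescence of HiBiT knocked into endogenous HLA-B as interferon-induced MHC class I level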
Conditions: human skeletal muscle cells, IFN-b-induced MHC-I HiBiT luminescence, 24 h; series mostly up to 45.9 µM
In short: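 Luminescence from HiBiT-tagged endogenous HLA-B*08:01 served as the read-out of IFN-beta-induced MHC class I in CRISPR-engineered C25cl48 myoblasts. Cells received 4 ng/ml IFN-beta plus compound (high final 46 uM, […]) for 24 h.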

| SMILES | Potency |
| --- | --- |
| O=C1OC2(c3ccccc31)c1cc(Br)c(O)c(Br)c1Oc1c2cc(Br)c(O)c1Br | inactive |
| Cc1cn([C@H]2C[C@H](F)[C@@H](CO)O2)c(=O)[nH]c1=O | inactive |
| CN1CCC[C@@H]1CCO[C@](C)(c1ccccc1)c1ccc(Cl)cc1 | inactive |
| CCC(Cc1c(I)cc(I)c(N)c1I)C(=O)O (stereo not given) | inactive |
| CCCCN=C(N)N=C(N)N | inactive |
| NS(=O)(=O)c1cc2c(cc1Cl)NC(CC1CCCC1)NS2(=O)=O (stereo not given) | inactive |
| CCCN(CCC)S(=O)(=O)c1ccc(C(=O)O)cc1 | inactive |
| C[C@@H](O)[C@H]1C(=O)N2C(C(=O)O)=C([C@H]3CCCO3)S[C@H]12 | inactive |
| COc1ccc(C(=O)c2ccccc2O)c(O)c1 | inactive |
| NC(=O)n1c(O)c(C(=O)c2cccs2)c2cc(Cl)ccc21 | inactive |

Molecular target: Protein phosphatase 1D (Homo sapiens) (UniProt O15297)
Sequence (O15297 whole entry, looked up): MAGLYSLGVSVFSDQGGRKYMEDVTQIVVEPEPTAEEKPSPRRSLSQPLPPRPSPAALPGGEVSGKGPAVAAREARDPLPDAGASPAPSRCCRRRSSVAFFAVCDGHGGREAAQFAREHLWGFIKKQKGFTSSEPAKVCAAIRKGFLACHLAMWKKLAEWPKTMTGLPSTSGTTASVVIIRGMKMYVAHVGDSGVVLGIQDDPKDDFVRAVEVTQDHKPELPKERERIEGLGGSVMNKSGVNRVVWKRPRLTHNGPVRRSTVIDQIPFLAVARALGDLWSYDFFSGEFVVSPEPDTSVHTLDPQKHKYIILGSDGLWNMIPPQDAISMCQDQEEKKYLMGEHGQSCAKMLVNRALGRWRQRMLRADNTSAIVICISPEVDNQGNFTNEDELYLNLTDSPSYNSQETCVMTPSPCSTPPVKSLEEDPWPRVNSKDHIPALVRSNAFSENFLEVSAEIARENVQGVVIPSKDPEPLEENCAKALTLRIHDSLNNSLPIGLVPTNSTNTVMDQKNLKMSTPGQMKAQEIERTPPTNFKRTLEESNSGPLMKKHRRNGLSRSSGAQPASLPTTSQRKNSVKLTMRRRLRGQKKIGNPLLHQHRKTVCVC
Assay: RapidFire Mass Spectrometry qHTS Assay for Modulators of WT P53-Induced Phosphatase 1 (WIP1) (AID 1347424);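 note: amount of dephosphorylated VEPPL-S-QETFS peptide product formed by WIP1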; note: potency is the fitted concentration of half-maximal effect
Conditions: WIP1 dephosphorylation of phosphopeptide, RapidFire MS; series mostly up to 63 µM
In short: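 10 nM WIP1 preincubated with compounds 1 hr at room temperature in pH 7.5 Tris buffer with 30 mM MgCl2, 1 mM TCEP; 2 uM VEPPL-pS-QETFS phosphopeptide for 5 min, formic acid quench; dephosphorylated product quantified by RapidFire MS against labelled standard.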

| SMILES | Potency |
| --- | --- |
| CCCCCN=C(N)N/N=C/c1c[nH]c2ccc(OC)cc12 | inactive |
| CCN(CC)CCOc1ccc2c(c1)C(=O)c1cc(OCCN(CC)CC)ccc1-2 | inactive |
| C=C[C@H]1CN2CC[C@H]1C[C@@H]2[C@@H](O)c1ccnc2ccc(OC)cc12 | inactive |
| CCN1CCN(C(=O)N[C@@H](C(=O)N[C@@H]2C(=O)N3C(C(=O)O)=C(CSc4nnnn4C)CS[C@H]23)c2ccc(O)cc2)C(=O)C1=O | inactive |
| O=C1C(CCS(=O)c2ccccc2)C(=O)N(c2ccccc2)N1c1ccccc1 (stereo not given) | inactive |
| CNCCCCOc1ccccc1Cc1ccccc1 | inactive |
| Cc1c(-c2ccccc2)oc2c(C(=O)OCCN3CCCCC3)cccc2c1=O | inactive |
| C#C[C@]1(O)CC[C@H]2[C@@H]3CCC4=Cc5oncc5C[C@]4(C)[C@H]3CC[C@@]21C | inactive |
| CC(=O)OCC(=O)[C@H]1CC[C@H]2[C@@H]3CCC4=CC(=O)CC[C@]4(C)[C@H]3CC[C@]12C | inactive |
| Oc1ccc(Cl)cc1Cc1cc(Cl)ccc1O | 22.4 µM (active) |
| CCCCCCCCCCCCCC[N+](C)(C)Cc1ccccc1 | inactive |
| CC1=C(C(=O)O)N2C(=O)[C@@H](NC(=O)[C@H](N)c3ccccc3)[C@H]2SC1 | inactive |
| CCCN(CCc1cccs1)[C@H]1CCc2c(O)cccc2C1 | inactive |
| CCCCC(CC)COC(=O)/C=C/c1ccc(OC)cc1 (stereo not given) | inactive |
| CCN(CC)CCNc1ccc(CO)c2sc3ccccc3c(=O)c12 | inactive |
| Oc1c(Cl)cc(Cl)c(Cl)c1Cc1c(O)c(Cl)cc(Cl)c1Cl | 8.91 µM (active) |
| O=C(O)CCNC(=O)c1ccccc1 | inactive |
| CCc1oc2ccccc2c1C(=O)c1cc(I)c(O)c(I)c1 | 3.55 µM (active) |
| O=C1c2cccc3c2[C@H](CCC3)CN1[C@@H]1CN2CCC1CC2 | inactive |
| NCCNc1cccc2ccccc12 | inactive |
